# Hits are enriched below; roughly 19% of the tested compounds scored in any of these assays.
# HT1080-NT tox – qHTS for induction of synthetic lethality in tumor cells producing 2HG: qHTS for the HT-1080-NT fibrosarcoma cell line; HT-1080-NT fibrosarcoma viability, CellTiter-Glo ATP luminescence, 48 h; Potency, µM (top dose mostly 46.1 µM), for the others: top-dose activity, negative = less viability, usual class: cytotoxic; hit rate 1.6% among 360,000;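 also: NT is the 2HG producing partner of a matched IDH1 knockdown line; potency is read from the fitted curve at half-maximal effect; 0% = DMSO-treated cells and -100% = media-only wells without cells; nearly all actives have a fitted effect of over 55% in size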
#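 Toxicity toward the 2HG-producing NT line was scored as %Activity, normalised to DMSO and no-cell wells, from CellTiter-Glo luminescence after 48 hours' treatment.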
# HT1080 IDH1KD tx – qHTS for induction of synthetic lethality in tumor cells producing 2HG: qHTS for the HT-1080-IDH1KD cell line | hit rate 2% among 360,000 | AID 686971, 2013 | Potency, µM (titrated, usually from 46.1 µM), for inactives: at the highest dose activity, negative = toxicity, usual class: cytotoxic | HT-1080 IDH1 knockdown viability, ATP luminescence, 48 h;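 also: potency is read from the fitted curve at half-maximal effect; 0% = DMSO wells and -100% = cell-free medium wells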
#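 Assay cells: HT-1080 with IDH1 knockdown, 750 per well, RPMI/5% FBS. Exposure: 48 h at 37 °C following 2 h pre-incubation. Read: CellTiter-Glo luminescence; fitted concentration-response, curve class assigned.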
# IL-1B inflam inh – qHTS for Inhibitors of Inflammasome Signaling: IL-1-beta AlphaLISA Primary Screen; THP-1 LPS/ATP IL-1B secretion, AlphaLISA, 16 h; active compounds read low; activity change, % at 57.5 µM; hit rate 4.7% among 360,000; AID 743279, 2014; in the data active = activity change below about -50%; inconclusive = mostly about -30% to -49%
#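 Secreted IL-1B measured by AlphaLISA bead assay after 16 h compound exposure of THP-1 cells; compounds (final up to 57.5 uM) added 1 h before LPS (250 ng/mL) and ATP (1.25 mM) stimulation; lower signal means less secretion.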
# DT40 TDP1 CPT – qHTS for Inhibitors of human tyrosyl-DNA phosphodiesterase 1 (TDP1): qHTS in cells in presence of CPT; chicken DT40 Tdp1-/-;hTDP1 cells + 20 nM CPT, ATP luminescence, 48 h; Potency, µM (highest dose often 46.2 µM), inactives show at the highest dose activity change, negative = growth inhibition, most hits filed as inhibitors; hit rate 12% among 420,000; AID 686979, 2013; also: potency is read from the fitted curve at half-maximal effect; nearly all actives have a fitted effect of over 55% in size
#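 Cell growth measured by CellTiter-Glo luminescence after a minimum 48 h, 37 C compound exposure with 20 nM CPT in Tdp1-knockout DT40 cells stably expressing hTDP1, seeded 400/well; qHTS titration format.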
# DT40 TDP1 no CPT – qHTS for Inhibitors of human tyrosyl-DNA phosphodiesterase 1 (TDP1): qHTS in cells in absence of CPT; Potency, µM (series often up to 46.2 µM), for the others: top-dose activity change, negative = growth inhibition, actives largely listed as inhibitors; DT40 Tdp1-/- hTDP1 cells, no CPT, ATP luminescence, 48 h; hit rate 15% among 420,000; also: potency is read from the fitted curve at half-maximal effect; nearly all actives have a fitted effect of over 55% in size
#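 Luminescent ATP content (CellTiter-Glo) served as the growth readout. Knockout chicken DT40 cells expressing human TDP1 were exposed to compounds without camptothecin for a minimum 48 hr at 37 °C.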
# ELG1 DNA repair – qHTS screen for small molecules that inhibit ELG1-dependent DNA repair in human embryonic kidney (HEK293T) cells expressing luciferase-tagged ELG1. hit rate 2.3% among 330,000. Potency, µM (series often up to 46.1 µM), for the others: at the highest dose activity change, negative = inhibition, actives largely listed as inhibitors. HEK293T ELG1-luciferase reporter, luminescence, 16 h; DNA damage induced by 5-fluorouridine. AID 504467, 2011; also: potency is read from the fitted curve at half-maximal effect; nearly all actives have a fitted effect of over 55% in size
#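 Luminescence from the luciferase reporter, measured 30 min after ONE-Glo reagent at room temperature, was the read-out. Beforehand, 2,000 cells per well were exposed for 16 hr at 37 °C to 5-fluorouridine together with compound or vehicle.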
# The depositor's hits bear a star; i = inactive; ? = inconclusive; nt = no result shown; [ ] = dose if it differs, or a comment. Unless noted, calls follow the shape of the dose curve; as a rule, active = well fitted curve in the direction sought with a large enough effect; inconclusive = small, poorly fitted or top-dose-only effect, or another doubt; inactive = no such curve, though single readings can be large; an effect the other way counts as inactive or inconclusive. Unless noted, % is scaled to controls: 0 for no effect and ±100 for the full control effect.
SMILES,HT1080-NT tox,HT1080 IDH1KD tx,IL-1B inflam inh,DT40 TDP1 CPT,DT40 TDP1 no CPT,ELG1 DNA repair
O[C@@H]1CN(Cc2cccs2)[C@@H](c2ccc(Cl)cc2)C[C@H]1n1cc(C2CC2)nn1,?,-28%,-6,?,?,nt
COc1cc(/C=N\NC(=O)CC#N)ccc1OC/C=C/c1ccccc1,-22%,?,-27,26µM*,?,-7%
Cn1cccc1C(=O)N1CCC2(CCN(C(=O)Nc3cccc(F)c3)CC2)CC1,nt,nt,nt,23µM*,?,nt
Cc1c(Cl)cccc1NC(=S)NC(=O)c1ccccc1,2%,5%,8,-15%,?,nt
OCCNc1nc(-c2cccnc2)nc2ccccc12,2%,0%[9.24 µM],-21,-32%,-18%,0%
Cc1ccc(NC(=O)[C@H](CSCc2ccccc2)N2Cc3ccccc3C2=O)cc1,nt,nt,nt,-27%,?,nt
Cc1nc2cnc(N(C)C)nc2n(CCc2ccccc2)c1=O,nt,nt,nt,5.2µM*,8.2µM*,nt
CCO[C@@H]1O[C@H](C(COCc2ccccc2)OCc2ccccc2)[C@H](OCc2ccccc2)[C@H]1O (stereo partly specified),nt,nt,nt,11µM*,?,nt
COc1ccc(C(CC(=O)Nc2cc([N+](=O)[O-])ccc2OC)c2ccccc2)cc1 (stereo unspecified),-1%,5%,17,16µM*,?,-25%
Cc1nnc(SCC(=O)NCc2ccccc2F)c2nn(-c3ccc(Cl)cc3)c(C)c12,nt,nt,nt,13µM*,8.2µM*,nt
C/C(=N\Nc1cc(C)nc(NCc2ccccc2)n1)c1cccc([N+](=O)[O-])c1,6%,0%,-16,8.2µM*,2.9µM*,-9%
COc1ccc(CCNc2ncnc3c2nnn3Cc2ccccc2)cc1OC,-12%,-1%,-11,23µM*,?,?
CCOC(=O)c1sc(NC(=O)C(C)C)c(C#N)c1C,-2%,-6%,-19,?,?,18%
CSCCC(NC(=O)OCc1ccccc1)C(=O)O (stereo unspecified),3%,4%,11,-2%,6%,6%
Cc1nc2ccc(NC(=O)c3ccc(Cl)c([N+](=O)[O-])c3)cc2s1,8%,21%,i,-22%,?,12%
COc1ccc(CN(C)c2ncnc3sccc23)c(OC)c1OC,?,?,-12,12µM*,21µM*,9.2µM*
CSc1ncccc1C(=O)N1CCN(S(=O)(=O)c2ccc3c(c2)OCCO3)CC1,1%,7%,4,?,-29%,0%
Cc1ccccc1Cc1c(C)nc2nc(SCC(=O)NC(C)c3ccccc3)nn2c1C (stereo unspecified),nt,nt,nt,16µM*,?,nt
Cc1ccc(Cc2c(C)nc3nc(SCC(=O)NCc4ccco4)nn3c2C)cc1,?,2.6µM*,46,3.3µM*,4.6µM*,14%
Nc1c(C(=O)Nc2ccccc2)nnn1Cc1ccc(F)cc1Cl,nt,nt,nt,-22%,-17%,nt
Clc1ccc(-n2ncc3c(N4CCCC4)ncnc32)cc1,5%,2%,0,15%,-10%,?

# Screening results deposited in PubChem by National Center for Advancing Translational Sciences (NCATS).
